This is an account of results in PMC7862700, “An all-to-all approach to the identification of sequence-specific readers for epigenetic DNA modifications on cytosine”.

Holding throughout (experiment): DAPPL (digital affinity profiling via proximity ligation, sequencing); 10 mM Tris-HCl pH 7.5, 50 mM NaCl, 1 mM DTT, 4% glycerol, room temperature, 30 min; GST-TFs on glutathione beads, 16-mer random dsDNA library, 0.1% formaldehyde crosslink after washing; high values mean tight binding
Common to all, as to details: protein: recombinant; tags: N-terminal GST; dsDNA, one strand shown

The target in test [1] is T1, ERF (Homo sapiens, UniProt P50548 1-548).
T1 sequence: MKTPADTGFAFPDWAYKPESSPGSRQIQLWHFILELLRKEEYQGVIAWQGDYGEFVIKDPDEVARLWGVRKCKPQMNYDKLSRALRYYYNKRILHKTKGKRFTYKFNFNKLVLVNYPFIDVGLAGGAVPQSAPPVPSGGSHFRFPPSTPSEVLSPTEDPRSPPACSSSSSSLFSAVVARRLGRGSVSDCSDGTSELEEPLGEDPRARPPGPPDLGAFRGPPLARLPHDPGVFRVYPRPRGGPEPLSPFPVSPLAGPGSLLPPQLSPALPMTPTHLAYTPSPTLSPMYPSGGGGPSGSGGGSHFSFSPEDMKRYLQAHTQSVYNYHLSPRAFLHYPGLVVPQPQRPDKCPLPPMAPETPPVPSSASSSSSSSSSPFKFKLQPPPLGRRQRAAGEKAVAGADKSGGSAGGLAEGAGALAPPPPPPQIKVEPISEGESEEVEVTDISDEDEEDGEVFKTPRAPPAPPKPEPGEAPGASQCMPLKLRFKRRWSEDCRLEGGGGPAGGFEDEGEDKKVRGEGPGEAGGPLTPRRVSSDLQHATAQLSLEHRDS
Put shortly: (§1)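 Sequencing on an Illumina NextSeq500 followed washing, crosslinking with 0.1% formaldehyde, proximity ligation (BsaI/T4 ligase, 1 h, 37 °C) and PCR amplification of pools that had been incubated for 30 min at room temperature with 200 nmole of a random double-stranded 16-mer DNA library in Tris/NaCl/DTT/glycerol buffer. Each pool held DNA-barcoded human transcription factors, expressed in yeast as GST fusions and captured on glutathione beads, plus a tag-only sample. Binding signal is a hexamer's read frequency for a factor divided by its frequency in the tag-only sample.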

In test [2] the target is T2, ETV3L (Homo sapiens, UniProt Q6ZN32 1-361).
T2 sequence: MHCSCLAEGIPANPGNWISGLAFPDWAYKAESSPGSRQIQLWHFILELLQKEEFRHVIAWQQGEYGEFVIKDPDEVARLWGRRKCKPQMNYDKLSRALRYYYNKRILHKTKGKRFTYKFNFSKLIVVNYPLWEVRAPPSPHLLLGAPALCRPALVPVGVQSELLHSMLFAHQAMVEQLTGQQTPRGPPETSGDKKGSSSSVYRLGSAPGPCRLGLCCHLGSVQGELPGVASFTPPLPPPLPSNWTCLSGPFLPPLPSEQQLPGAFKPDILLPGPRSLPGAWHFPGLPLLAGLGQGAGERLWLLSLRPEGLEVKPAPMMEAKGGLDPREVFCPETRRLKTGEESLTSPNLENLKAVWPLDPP
Put shortly:
as §1

In test [3] the target is T3, ETS2 (Homo sapiens, UniProt P15036 1-469).
T3 sequence: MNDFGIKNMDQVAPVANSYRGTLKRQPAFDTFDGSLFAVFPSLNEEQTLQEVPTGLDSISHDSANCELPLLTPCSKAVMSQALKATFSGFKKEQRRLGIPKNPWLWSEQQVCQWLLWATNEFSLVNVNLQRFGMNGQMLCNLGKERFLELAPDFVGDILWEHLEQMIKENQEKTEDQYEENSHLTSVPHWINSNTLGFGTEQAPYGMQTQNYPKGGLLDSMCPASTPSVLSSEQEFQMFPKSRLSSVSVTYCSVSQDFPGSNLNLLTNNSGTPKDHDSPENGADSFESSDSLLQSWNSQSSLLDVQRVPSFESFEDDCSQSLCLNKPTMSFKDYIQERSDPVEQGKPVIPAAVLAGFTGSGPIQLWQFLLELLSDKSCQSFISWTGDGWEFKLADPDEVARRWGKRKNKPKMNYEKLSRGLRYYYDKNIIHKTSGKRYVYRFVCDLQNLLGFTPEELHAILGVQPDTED
Put shortly: as §1

Test [4] concerns the target T4, SPDEF (Homo sapiens, UniProt O95238 1-335).
T4 sequence: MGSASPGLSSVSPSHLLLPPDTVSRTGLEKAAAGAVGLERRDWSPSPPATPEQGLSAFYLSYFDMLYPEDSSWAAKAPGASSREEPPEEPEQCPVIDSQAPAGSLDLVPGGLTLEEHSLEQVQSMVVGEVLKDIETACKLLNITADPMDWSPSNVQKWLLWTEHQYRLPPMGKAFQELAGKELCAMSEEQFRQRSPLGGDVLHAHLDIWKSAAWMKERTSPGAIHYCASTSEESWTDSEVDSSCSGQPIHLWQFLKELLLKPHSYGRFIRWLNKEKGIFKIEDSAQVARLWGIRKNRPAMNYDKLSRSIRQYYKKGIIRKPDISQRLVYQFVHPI
Put shortly:
as §1

Test [5] addresses T5, ETV7 (Homo sapiens, UniProt Q9Y603 1-341).
T5 sequence: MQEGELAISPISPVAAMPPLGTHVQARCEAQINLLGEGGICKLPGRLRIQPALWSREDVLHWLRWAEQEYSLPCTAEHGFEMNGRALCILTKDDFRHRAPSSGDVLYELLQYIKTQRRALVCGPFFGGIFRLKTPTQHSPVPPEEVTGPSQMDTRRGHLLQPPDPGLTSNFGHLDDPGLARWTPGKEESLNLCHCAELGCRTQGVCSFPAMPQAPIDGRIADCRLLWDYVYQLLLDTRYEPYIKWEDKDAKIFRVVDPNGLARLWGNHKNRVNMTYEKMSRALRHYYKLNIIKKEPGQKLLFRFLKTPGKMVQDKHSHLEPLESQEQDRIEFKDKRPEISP
Put shortly:
as §1

Test [6] deals with T6, ELF5 (Homo sapiens, UniProt Q9UKW6-2 1-255).
T6 sequence: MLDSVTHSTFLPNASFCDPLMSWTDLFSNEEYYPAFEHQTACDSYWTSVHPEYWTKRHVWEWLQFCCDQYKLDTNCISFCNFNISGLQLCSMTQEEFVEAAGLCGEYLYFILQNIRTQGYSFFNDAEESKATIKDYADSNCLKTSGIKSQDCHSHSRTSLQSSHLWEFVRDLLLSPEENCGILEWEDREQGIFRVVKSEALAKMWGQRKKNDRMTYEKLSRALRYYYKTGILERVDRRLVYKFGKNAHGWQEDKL
Put shortly:
as §1

Test [7] concerns the target T7, ETV3 (Homo sapiens, UniProt P41162-2 1-143).
T7 sequence: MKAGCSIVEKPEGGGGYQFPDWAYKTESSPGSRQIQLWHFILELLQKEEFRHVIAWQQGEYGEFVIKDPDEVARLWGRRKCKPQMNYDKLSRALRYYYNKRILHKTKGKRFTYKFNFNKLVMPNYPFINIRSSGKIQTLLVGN
Put shortly:
as §1

Test [8] addresses ETV6 (Homo sapiens, UniProt P41212 1-452). Put shortly: as §1

Sequence of ETV6 (P41212 whole entry): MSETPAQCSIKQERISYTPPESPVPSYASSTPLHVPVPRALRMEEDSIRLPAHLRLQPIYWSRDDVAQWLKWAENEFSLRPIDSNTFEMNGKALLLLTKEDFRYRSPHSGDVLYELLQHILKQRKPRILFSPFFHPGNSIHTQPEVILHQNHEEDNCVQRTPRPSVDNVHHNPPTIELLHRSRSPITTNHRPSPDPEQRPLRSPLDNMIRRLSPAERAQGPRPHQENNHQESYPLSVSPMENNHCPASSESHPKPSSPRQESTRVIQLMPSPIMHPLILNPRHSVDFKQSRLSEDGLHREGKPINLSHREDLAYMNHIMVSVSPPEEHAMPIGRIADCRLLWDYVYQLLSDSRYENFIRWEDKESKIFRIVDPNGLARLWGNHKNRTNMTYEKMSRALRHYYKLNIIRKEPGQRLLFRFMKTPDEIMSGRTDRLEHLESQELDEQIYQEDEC

For AAGTGT, the binding signal in test [1] is 1.24 fold enrichment (6-mer frequency, TF over GST control); in test [2], 1.2 fold enrichment (6-mer frequency, TF over GST control); in test [3], 1.38 fold enrichment (6-mer frequency, TF over GST control); in test [4], 1.32 fold enrichment (6-mer frequency, TF over GST control); in test [5], 1.42 fold enrichment (6-mer frequency, TF over GST control); in test [6], 1.43 fold enrichment (6-mer frequency, TF over GST control). Also, the binding signal in test [7] is 1.23 fold enrichment (6-mer frequency, TF over GST control); in test [8], 1.35 fold enrichment (6-mer frequency, TF over GST control).

TTAGCG: the binding signal is 1.05 fold enrichment (6-mer frequency, TF over GST control) in test [1]; 1.06 fold enrichment (6-mer frequency, TF over GST control) in test [2]; 1.06 fold enrichment (6-mer frequency, TF over GST control) in test [3]; 1.04 fold enrichment (6-mer frequency, TF over GST control) in test [4]; 1.11 fold enrichment (6-mer frequency, TF over GST control) in test [5]; 1.02 fold enrichment (6-mer frequency, TF over GST control) in test [6]. Further, the binding signal in test [7] is 1.03 fold enrichment (6-mer frequency, TF over GST control); in test [8], 1.04 fold enrichment (6-mer frequency, TF over GST control).

For the sequence GTTGCA, the binding signal was 1.13 fold enrichment (6-mer frequency, TF over GST control) in test [1]; 1.19 fold enrichment (6-mer frequency, TF over GST control) in test [2]; 1.17 fold enrichment (6-mer frequency, TF over GST control) in test [3]; 1.17 fold enrichment (6-mer frequency, TF over GST control) in test [4]; 1.15 fold enrichment (6-mer frequency, TF over GST control) in test [5]; 1.1 fold enrichment (6-mer frequency, TF over GST control) in test [6]. In addition, the binding signal in test [7] was 1.14 fold enrichment (6-mer frequency, TF over GST control); in test [8], 1.11 fold enrichment (6-mer frequency, TF over GST control).

In the case of CCATCT, the binding signal was 1.41 fold enrichment (6-mer frequency, TF over GST control) in test [1]; 1.35 fold enrichment (6-mer frequency, TF over GST control) in test [2]; 1.35 fold enrichment (6-mer frequency, TF over GST control) in test [3]; 1.11 fold enrichment (6-mer frequency, TF over GST control) in test [4]; 1.33 fold enrichment (6-mer frequency, TF over GST control) in test [5]; 1.27 fold enrichment (6-mer frequency, TF over GST control) in test [6]. In addition, the binding signal was 1.25 fold enrichment (6-mer frequency, TF over GST control) in test [7] and 1.25 fold enrichment (6-mer frequency, TF over GST control) in test [8].

On to TTGATT, for which the binding signal in test [1] was 1.31 fold enrichment (6-mer frequency, TF over GST control); in test [2], 1.25 fold enrichment (6-mer frequency, TF over GST control); in test [3] it was 1.22 fold enrichment (6-mer frequency, TF over GST control); in test [4] it was 1.15 fold enrichment (6-mer frequency, TF over GST control); in test [5], 1.28 fold enrichment (6-mer frequency, TF over GST control); in test [6], 1.16 fold enrichment (6-mer frequency, TF over GST control). Moreover, the binding signal was 1.3 fold enrichment (6-mer frequency, TF over GST control) in test [7] and 1.18 fold enrichment (6-mer frequency, TF over GST control) in test [8].

GTTCCC: the binding signal in test [1] was 1.31 fold enrichment (6-mer frequency, TF over GST control); in test [2] it was 1.22 fold enrichment (6-mer frequency, TF over GST control); in test [3], 1.28 fold enrichment (6-mer frequency, TF over GST control); in test [4] it was 1.29 fold enrichment (6-mer frequency, TF over GST control); in test [5], 1.3 fold enrichment (6-mer frequency, TF over GST control); in test [6] it was 1.48 fold enrichment (6-mer frequency, TF over GST control). The binding signal in test [7] was 1.31 fold enrichment (6-mer frequency, TF over GST control); in test [8] it was 1.28 fold enrichment (6-mer frequency, TF over GST control).
